Data from the supplement of paper PMC11732987, “Enantioselective OTUD7B fragment discovery through chemoproteomics screening and high-throughput optimisation” (Communications Chemistry, 2025).

Key:
Test in all cases: log2 ratio of Biotin-Ahx-Ub-VS probe labelling (fragment/DMSO); higher = less target engagement (more negative = stronger competition), active = hit call of the paper (q ≤ 0.05, log2 ratio ≤ -1)
Settings in all cases: compound concentration: 200 uM; treatment time: 3 h
OTUD6B = target: T1, OTUD6B (UniProt Q8N6M0)
T1 sequence (whole entry): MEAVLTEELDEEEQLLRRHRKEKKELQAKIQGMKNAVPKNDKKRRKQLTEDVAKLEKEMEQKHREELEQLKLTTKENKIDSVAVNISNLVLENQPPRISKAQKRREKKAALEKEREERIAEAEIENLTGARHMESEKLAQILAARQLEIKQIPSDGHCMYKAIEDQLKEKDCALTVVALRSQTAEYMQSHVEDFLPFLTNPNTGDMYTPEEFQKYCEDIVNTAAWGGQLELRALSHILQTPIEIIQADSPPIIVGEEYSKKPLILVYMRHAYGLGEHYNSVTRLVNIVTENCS
Summary of the method: (§1)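 Fragment (200 µM) or vehicle was incubated for 3 h with triplicate HEK293T lysate samples of 495 µg, which were then treated with Biotin-Ahx-Ub-VS at 0.5 µM final for 1 h. Labelled DUBs were enriched on NeutrAvidin, digested with LysC and trypsin, and analysed by diaPASEF LC-MS/MS. Values are average log2 fragment/vehicle ratios from an unpaired t-test on global-median-normalised Spectronaut label-free quantities, using proteins with ≥2 unique peptides.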

OTUD7B = target: T2, OTUD7B (UniProt Q6GQQ9)
T2 sequence (whole entry): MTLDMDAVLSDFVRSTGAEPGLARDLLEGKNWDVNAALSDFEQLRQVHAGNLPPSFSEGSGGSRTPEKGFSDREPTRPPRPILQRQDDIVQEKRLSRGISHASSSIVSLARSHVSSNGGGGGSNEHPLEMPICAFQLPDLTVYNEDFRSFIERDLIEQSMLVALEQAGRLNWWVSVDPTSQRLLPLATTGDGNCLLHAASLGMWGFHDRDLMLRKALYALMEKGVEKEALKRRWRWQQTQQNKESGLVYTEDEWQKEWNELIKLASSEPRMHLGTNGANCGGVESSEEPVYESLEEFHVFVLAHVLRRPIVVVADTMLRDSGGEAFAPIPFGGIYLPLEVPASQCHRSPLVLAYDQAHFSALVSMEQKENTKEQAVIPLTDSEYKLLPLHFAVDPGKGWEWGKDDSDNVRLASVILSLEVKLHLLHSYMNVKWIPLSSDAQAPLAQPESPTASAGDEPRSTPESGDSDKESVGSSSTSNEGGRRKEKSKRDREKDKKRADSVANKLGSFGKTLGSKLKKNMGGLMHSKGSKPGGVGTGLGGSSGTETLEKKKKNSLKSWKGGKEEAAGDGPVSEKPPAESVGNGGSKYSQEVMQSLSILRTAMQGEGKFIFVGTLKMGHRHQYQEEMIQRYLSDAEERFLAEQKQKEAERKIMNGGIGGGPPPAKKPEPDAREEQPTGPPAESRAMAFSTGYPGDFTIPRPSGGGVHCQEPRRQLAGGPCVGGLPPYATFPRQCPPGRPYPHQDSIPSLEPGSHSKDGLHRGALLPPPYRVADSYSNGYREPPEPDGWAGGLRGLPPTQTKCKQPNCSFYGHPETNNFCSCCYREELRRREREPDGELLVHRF
Summary of the method: as §1

PRPF8 = PRPF8 (UniProt Q6P2Q9)
Summary of the method: as §1

PSMD7 = target: T3, PSMD7 (UniProt P51665)
T3 sequence (whole entry): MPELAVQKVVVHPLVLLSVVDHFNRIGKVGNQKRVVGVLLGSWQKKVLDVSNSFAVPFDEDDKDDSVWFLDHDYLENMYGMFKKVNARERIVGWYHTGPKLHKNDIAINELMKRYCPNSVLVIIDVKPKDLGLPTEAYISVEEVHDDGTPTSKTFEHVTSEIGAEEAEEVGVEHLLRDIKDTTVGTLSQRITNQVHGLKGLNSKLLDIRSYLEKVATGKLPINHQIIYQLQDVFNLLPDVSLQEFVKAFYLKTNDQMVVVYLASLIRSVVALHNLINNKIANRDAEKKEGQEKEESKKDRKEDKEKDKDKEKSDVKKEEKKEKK
Summary of the method: as §1

UCHL1 = UCHL1 (UniProt P09936)
Chain of UCHL1 (P09936 whole entry, looked up): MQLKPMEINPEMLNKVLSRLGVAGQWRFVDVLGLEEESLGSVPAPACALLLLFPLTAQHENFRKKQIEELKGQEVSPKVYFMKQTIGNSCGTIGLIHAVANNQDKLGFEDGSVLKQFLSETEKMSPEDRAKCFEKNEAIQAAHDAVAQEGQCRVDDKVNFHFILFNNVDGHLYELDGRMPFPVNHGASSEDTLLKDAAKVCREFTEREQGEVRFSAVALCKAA
Summary of the method: as §1

UCHL3 = target: T4, UCHL3 (UniProt P15374)
T4 sequence (whole entry): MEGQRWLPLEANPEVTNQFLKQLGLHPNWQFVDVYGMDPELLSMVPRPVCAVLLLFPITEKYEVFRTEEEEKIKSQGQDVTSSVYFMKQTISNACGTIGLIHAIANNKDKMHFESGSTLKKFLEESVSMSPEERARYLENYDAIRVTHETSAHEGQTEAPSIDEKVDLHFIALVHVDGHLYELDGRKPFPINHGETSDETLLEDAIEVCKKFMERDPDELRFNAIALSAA
Summary of the method: as §1

UCHL5 = target: T5, UCHL5 (UniProt Q9Y5K5)
T5 sequence (whole entry): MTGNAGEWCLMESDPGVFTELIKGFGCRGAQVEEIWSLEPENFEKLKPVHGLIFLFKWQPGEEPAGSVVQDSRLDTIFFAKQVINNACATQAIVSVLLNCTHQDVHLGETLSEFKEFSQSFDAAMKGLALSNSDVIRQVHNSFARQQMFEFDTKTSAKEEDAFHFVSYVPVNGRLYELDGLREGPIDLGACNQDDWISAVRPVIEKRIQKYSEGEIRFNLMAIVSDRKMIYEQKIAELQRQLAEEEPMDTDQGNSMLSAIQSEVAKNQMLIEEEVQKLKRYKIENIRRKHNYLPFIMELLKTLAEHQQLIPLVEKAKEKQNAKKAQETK
Summary of the method: as §1

USP10 = USP10 (UniProt Q14694)
Chain of USP10 (Q14694 whole entry): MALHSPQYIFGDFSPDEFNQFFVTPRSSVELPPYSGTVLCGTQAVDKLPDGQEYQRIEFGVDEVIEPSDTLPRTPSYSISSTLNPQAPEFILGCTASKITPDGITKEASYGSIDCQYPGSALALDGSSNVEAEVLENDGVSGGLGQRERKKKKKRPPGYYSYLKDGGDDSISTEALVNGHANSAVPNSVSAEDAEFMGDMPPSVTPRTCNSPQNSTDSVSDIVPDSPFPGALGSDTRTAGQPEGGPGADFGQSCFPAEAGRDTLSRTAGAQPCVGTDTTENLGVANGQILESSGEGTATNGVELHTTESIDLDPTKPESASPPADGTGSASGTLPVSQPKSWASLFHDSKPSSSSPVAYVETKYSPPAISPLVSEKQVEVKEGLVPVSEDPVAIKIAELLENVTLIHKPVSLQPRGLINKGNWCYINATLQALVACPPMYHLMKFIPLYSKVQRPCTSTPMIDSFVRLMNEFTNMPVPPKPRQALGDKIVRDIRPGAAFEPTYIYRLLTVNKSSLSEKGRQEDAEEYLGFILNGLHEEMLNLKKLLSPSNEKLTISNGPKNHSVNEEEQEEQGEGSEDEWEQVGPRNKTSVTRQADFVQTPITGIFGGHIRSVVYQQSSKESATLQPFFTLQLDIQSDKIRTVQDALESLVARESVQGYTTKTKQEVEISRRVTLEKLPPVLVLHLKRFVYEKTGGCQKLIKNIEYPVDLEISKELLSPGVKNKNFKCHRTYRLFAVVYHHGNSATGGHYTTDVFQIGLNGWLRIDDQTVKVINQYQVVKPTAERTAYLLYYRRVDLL
Summary of the method: as §1

USP15 = target: T6, USP15 (UniProt Q9Y4E8)
T6 sequence (whole entry): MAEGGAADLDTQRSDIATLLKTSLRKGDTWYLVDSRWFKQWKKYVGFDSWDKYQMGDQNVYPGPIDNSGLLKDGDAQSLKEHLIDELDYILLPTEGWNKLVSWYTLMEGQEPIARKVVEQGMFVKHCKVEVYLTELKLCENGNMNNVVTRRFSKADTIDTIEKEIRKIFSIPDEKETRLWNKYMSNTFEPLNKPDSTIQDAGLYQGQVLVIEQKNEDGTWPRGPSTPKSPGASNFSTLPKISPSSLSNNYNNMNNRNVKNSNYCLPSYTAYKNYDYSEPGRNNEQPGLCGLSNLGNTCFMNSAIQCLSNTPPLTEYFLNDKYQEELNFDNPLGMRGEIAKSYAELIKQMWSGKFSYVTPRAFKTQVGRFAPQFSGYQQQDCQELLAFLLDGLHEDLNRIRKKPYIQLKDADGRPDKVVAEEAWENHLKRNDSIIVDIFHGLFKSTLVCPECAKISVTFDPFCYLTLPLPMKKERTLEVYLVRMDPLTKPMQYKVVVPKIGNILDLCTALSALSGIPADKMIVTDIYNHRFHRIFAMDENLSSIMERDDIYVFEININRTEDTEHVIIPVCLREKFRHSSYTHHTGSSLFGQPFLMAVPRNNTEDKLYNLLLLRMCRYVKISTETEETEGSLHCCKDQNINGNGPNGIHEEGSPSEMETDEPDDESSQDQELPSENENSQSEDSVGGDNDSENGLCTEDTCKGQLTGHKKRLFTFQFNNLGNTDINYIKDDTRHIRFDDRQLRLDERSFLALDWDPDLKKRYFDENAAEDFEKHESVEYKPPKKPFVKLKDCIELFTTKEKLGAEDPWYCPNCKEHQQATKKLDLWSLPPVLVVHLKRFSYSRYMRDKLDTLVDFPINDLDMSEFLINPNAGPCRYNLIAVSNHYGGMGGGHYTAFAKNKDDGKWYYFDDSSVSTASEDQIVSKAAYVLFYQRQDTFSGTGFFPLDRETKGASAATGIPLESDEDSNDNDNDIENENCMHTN
Summary of the method: as §1

USP16 = USP16 (UniProt Q9Y5T5)
Chain of USP16 (Q9Y5T5 whole entry, looked up): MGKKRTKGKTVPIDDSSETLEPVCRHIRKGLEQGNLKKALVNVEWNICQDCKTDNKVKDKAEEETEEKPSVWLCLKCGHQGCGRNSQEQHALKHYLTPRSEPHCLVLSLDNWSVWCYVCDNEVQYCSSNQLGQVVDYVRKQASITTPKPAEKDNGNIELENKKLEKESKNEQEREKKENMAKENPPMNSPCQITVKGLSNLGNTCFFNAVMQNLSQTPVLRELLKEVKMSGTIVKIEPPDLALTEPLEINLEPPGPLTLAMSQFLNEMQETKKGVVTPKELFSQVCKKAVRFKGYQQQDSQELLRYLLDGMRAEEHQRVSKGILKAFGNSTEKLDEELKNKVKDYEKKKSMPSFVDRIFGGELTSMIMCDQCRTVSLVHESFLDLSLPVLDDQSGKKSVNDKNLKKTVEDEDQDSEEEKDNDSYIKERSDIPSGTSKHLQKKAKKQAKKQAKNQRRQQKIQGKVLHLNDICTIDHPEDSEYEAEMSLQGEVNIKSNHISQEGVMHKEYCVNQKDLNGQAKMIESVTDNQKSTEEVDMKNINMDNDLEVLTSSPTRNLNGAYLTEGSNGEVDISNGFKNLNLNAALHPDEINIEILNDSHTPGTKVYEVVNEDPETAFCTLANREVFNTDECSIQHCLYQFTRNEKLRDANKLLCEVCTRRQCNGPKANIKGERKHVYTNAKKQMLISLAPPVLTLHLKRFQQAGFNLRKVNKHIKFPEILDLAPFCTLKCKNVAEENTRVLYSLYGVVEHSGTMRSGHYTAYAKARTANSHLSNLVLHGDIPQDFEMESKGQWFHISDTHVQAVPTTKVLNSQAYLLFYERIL
Summary of the method: as §1

Measured: log2 ratio of Biotin-Ahx-Ub-VS probe labelling

O=C(CCl)N1CCC(C(O)c2ccc(F)cc2)CC1 (stereo not given)
active: UCHL1 -1.31
inactive: OTUD6B 0.0694 | OTUD7B -0.134 | PRPF8 -0.0885 | PSMD7 -0.0381 | UCHL3 0.426 | UCHL5 0.12 | USP10 -0.257 | USP15 0.278 | USP16 0.191
